About 2,000 (36%) of roughly 5,500 compounds were called active. Not shown: some 18% with an inconclusive outcome. Cut-off read from the data, not from the text of the source: active = normalized growth mostly below about 0.91 (no sharp cut-off); inconclusive = no clear call, values can overlap the other calls; inactive = mostly above about 0.92. Some of the results follow.
Assay: chemical genetic growth profiling, strain panel (AID 1159580);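 note: tested at 20 µM; growth read once vehicle control cultures reached saturation at 30 °C; 1 = growth at the plate median or of vehicle wells; lower values mean less growth of the strain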
Conditions: growth OD

Measured: normalized growth

O=C1CN(/N=C\c2ccc([N+](=O)[O-])o2)C(=O)N1
inactive: S. cerevisiae deletion strains, locus YJR075W, strain HOC1, hits give low values 0.986 | S. cerevisiae deletion strains, locus YKL009W, strain mrt4, hits give low values 0.967 | S. cerevisiae deletion strains, locus YKL068W, hits give low values 1 | S. cerevisiae deletion strains, locus YKL085W, strain MDH1 (second series), hits give low values 0.991 | S. cerevisiae deletion strains, locus YKL085W, strain MDH1, hits give low values 0.991 | S. cerevisiae deletion strains, locus YKL160W, strain elf1, hits give low values 0.985 | S. cerevisiae deletion strains, locus YKL190W, strain CNB1, hits give low values 0.996 | S. cerevisiae deletion strains, locus YKR001C, strain vps1, hits give low values 0.965 | S. cerevisiae deletion strains, locus YKR026C, strain gcn3, hits give low values 0.979 | S. cerevisiae deletion strains, locus YKR091W, strain srl3, hits give low values 0.979 | S. cerevisiae deletion strains, locus YLL001W, strain dnm1, hits give low values 1 | S. cerevisiae deletion strains, locus YLL026W, hits give low values 0.992 | S. cerevisiae deletion strains, locus YLL041C, strain sdh2, hits give low values 0.978 | S. cerevisiae deletion strains, locus YLR027C, strain aat2, hits give low values 0.975 | S. cerevisiae deletion strains, locus YLR039C, strain RIC1, hits give low values 0.983 | S. cerevisiae deletion strains, locus YLR058C, strain SHM2, hits give low values 1.01 | S. cerevisiae deletion strains, locus YLR102C, strain apc9, hits give low values 0.993 | S. cerevisiae deletion strains, locus YLR113W, strain HOG1, hits give low values 0.968 | S. cerevisiae deletion strains, locus YLR221C, strain rsa3, hits give low values 0.976 | S. cerevisiae deletion strains, locus YLR258W, strain gsy2, hits give low values 0.975 | S. cerevisiae deletion strains, locus YLR262C, strain YPT6 (second series), hits give low values 0.976 | S. cerevisiae deletion strains, locus YLR262C, strain YPT6, hits give low values 1.04 | S. cerevisiae deletion strains, locus YLR268W, strain sec22, hits give low values 0.996 | S. cerevisiae deletion strains, locus YLR320W, strain mms22, hits give low values 0.935 | S. cerevisiae deletion strains, locus YLR330W, strain CHS5, hits give low values 1 | S. cerevisiae deletion strains, locus YLR342W, strain FKS1 (second series), hits give low values 0.983 | S. cerevisiae deletion strains, locus YLR342W, strain FKS1, hits give low values 0.979 | S. cerevisiae deletion strains, locus YLR357W, strain rsc2, hits give low values 0.954 | S. cerevisiae deletion strains, locus YLR370C, strain arc18, hits give low values 0.985 | S. cerevisiae deletion strains, locus YLR371W, strain rom2, hits give low values 1.01 | S. cerevisiae deletion strains, locus YLR384C, strain iki3, hits give low values 0.986 | S. cerevisiae deletion strains, locus YLR418C, strain cdc73, hits give low values 0.885 | S. cerevisiae deletion strains, locus YML016C, strain PPZ1, hits give low values 0.998 | S. cerevisiae deletion strains, locus YML032C, strain rad52, hits give low values 0.929 | S. cerevisiae deletion strains, locus YML120C, strain ndi1, hits give low values 0.982 | S. cerevisiae deletion strains, locus YML124C, strain tub3, hits give low values 0.991 | S. cerevisiae deletion strains, locus YMR078C, strain ctf18, hits give low values 0.989 | S. cerevisiae deletion strains, locus YMR125W, strain sto1, hits give low values 0.943 | S. cerevisiae deletion strains, locus YMR129W, hits give low values 0.965 | S. cerevisiae deletion strains, locus YMR205C, strain PFK2, hits give low values 0.993 | S. cerevisiae deletion strains, locus YMR223W, strain ubp8, hits give low values 0.949 | S. cerevisiae deletion strains, locus YMR231W, strain pep5, hits give low values 0.985 | S. cerevisiae deletion strains, locus YMR263W, strain SAP30, hits give low values 0.977 | S. cerevisiae deletion strains, locus YMR307W, strain GAS1, hits give low values 0.973 | S. cerevisiae deletion strains, locus YNL067W, strain RPL9B, hits give low values 0.982 | S. cerevisiae deletion strains, locus YNL071W, strain lat1, hits give low values 0.959 | S. cerevisiae deletion strains, locus YNL128W, strain TEP1, hits give low values 0.974 | S. cerevisiae deletion strains, locus YNL153C, strain GIM3, hits give low values 0.966 | S. cerevisiae deletion strains, locus YNL183C, strain NPR1, hits give low values 0.879 | S. cerevisiae deletion strains, locus YNL209W, strain ssb2, hits give low values 0.975 | S. cerevisiae deletion strains, locus YNL233W, strain BNI4, hits give low values 0.995 | S. cerevisiae deletion strains, locus YNL248C, strain rpa49, hits give low values 0.923 | S. cerevisiae deletion strains, locus YNL271C, strain bni1, hits give low values 0.998 | S. cerevisiae deletion strains, locus YNL298W, strain CLA4, hits give low values 0.991 | S. cerevisiae deletion strains, locus YNL307C, strain MCK1, hits give low values 0.952 | S. cerevisiae deletion strains, locus YNL322C, strain KRE1 (second series), hits give low values 0.98 | S. cerevisiae deletion strains, locus YNL322C, strain KRE1, hits give low values 1.01 | S. cerevisiae deletion strains, locus YNR049C, strain mso1, hits give low values 0.984 | S. cerevisiae deletion strains, locus YNR052C, strain pop2, hits give low values 0.998 | S. cerevisiae deletion strains, locus YOL006C, strain TOP1, hits give low values 1.03 | S. cerevisiae deletion strains, locus YOL012C, strain htz1 0.88 | S. cerevisiae deletion strains, locus YOL147C, strain pex11, hits give low values 0.999 | S. cerevisiae deletion strains, locus YOR001W, strain rrp6, hits give low values 0.977 | S. cerevisiae deletion strains, locus YOR061W, strain CKA2, hits give low values 0.998 | S. cerevisiae deletion strains, locus YOR069W, strain VPS5, hits give low values 0.999 | S. cerevisiae deletion strains, locus YOR070C, strain gyp1, hits give low values 0.98 | S. cerevisiae deletion strains, locus YOR080W, strain dia2, hits give low values 0.983 | S. cerevisiae deletion strains, locus YOR083W, strain WHI5, hits give low values 1 | S. cerevisiae deletion strains, locus YOR106W, strain vam3, hits give low values 0.969 | S. cerevisiae deletion strains, locus YOR136W, strain idh2, hits give low values 0.983 | S. cerevisiae deletion strains, locus YOR144C, strain elg1, hits give low values 1.02 | S. cerevisiae deletion strains, locus YOR184W, strain ser1, hits give low values 0.932 | S. cerevisiae deletion strains, locus YOR231W, strain MKK1, hits give low values 0.889 | S. cerevisiae deletion strains, locus YOR265W, strain rbl2, hits give low values 0.979 | S. cerevisiae deletion strains, locus YOR270C, strain vph1, hits give low values 0.874 | S. cerevisiae deletion strains, locus YOR290C, strain snf2, hits give low values 0.961 | S. cerevisiae deletion strains, locus YOR316C, strain cot1, hits give low values 0.999 | S. cerevisiae deletion strains, locus YPL051W, strain arl3, hits give low values 0.979 | S. cerevisiae deletion strains, locus YPL055C, strain LGE1, hits give low values 0.97 | S. cerevisiae deletion strains, locus YPL078C, strain atp4, hits give low values 0.956 | S. cerevisiae deletion strains, locus YPL106C, strain sse1, hits give low values 0.964 | S. cerevisiae deletion strains, locus YPL240C, strain hsp82, hits give low values 0.974 | S. cerevisiae deletion strains, locus YPL241C, strain CIN2, hits give low values 0.996 | S. cerevisiae deletion strains, locus YPL256C, strain CLN2, hits give low values 0.956 | S. cerevisiae deletion strains, locus YPR119W, strain clb2, hits give low values 1 | S. cerevisiae deletion strains, locus YPR141C, strain kar3, hits give low values 1.01 | S. cerevisiae deletion strains, locus YPR163C, strain tif3, hits give low values 1 | S. cerevisiae deletion strains, locus YPR167C, strain met16, hits give low values 1 | S. cerevisiae deletion strains, strain wtn01, hits give low values 0.99 | S. cerevisiae strains, strain wild type, hits give low values 0.997
active: S. cerevisiae deletion strains, locus YMR058W, strain fet3, hits give low values 0.898 | S. cerevisiae deletion strains, locus YNL250W, strain rad50, hits give low values 0.877

From PubChem BioAssay AID1159580 (chemical genetic matrix, 2015)
